“And” between values parts separate entries of the source, which are not always exact repeats. Equal values may be shown once. Records with an inconclusive call do not appear. Where a structure was tested more than once in an assay, its records may differ in their call. The source made the active and inactive calls. Calls follow the shape of the full dose curve.
% is scaled to controls: 0 for no effect and ±100 for the full control effect; potency is read from the fitted curve at half-maximal effect.

The nature of the test: qHTS assay for small molecule agonists of the p53 signaling pathway - cell viability (AID 651633). Also: nearly all actives have a fitted effect of over 30% in size.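 As to activity change, negative = cytotoxicity: p53RE-bla HCT reporter cells with a stable beta-lactamase p53 reporter.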 As to conditions: p53RE-bla HCT-116 viability, ATP luminescence, 16 h; series mostly up to 83.3 µM; activity change, negative = cytotoxicity: at the top concentration. An excerpt:
National Center for Advancing Translational Sciences [NCATS]
NIH Chemical Genomics Center [NCGC]
U.S. Environmental Protection Agency [EPA]
National Institutes of Environmental Health Sciences [NIEHS]
National Toxicology Program [NTP]
U.S. Food and Drug Administration [FDA]
p53, a tumor suppressor protein, is activated following cellular insult, including DNA damage and other cellular stresses. The activation of p53 regulates cell fate by inducing DNA repair, cell cycle arrest, apoptosis, or cellular senescence. The activation of p53, therefore, is a good indicator of DNA damage and other cellular stresses. […] The activation of the reporter gene under culture conditions can be detected by fluorescence intensity. This cell line was used to screen the Tox21 compound library in a 1536-well plate format and to identify agonists that activate the p53 signaling pathway.
Tox21 Assay Protocol Summary:
The p53RE-bla cells were dispensed at 4,000 cells/5 ul/well in 1536-well black wall/clear bottom plates using a Multidrop dispenser. After the assay plates were incubated at a 37 C/5% CO2 incubator for 5 hours, 23 nL of compounds dissolved in DMSO, positive controls or DMSO only was transferred to the assay plate by a pin tool. The plates were incubated at 37 C for 16 hours. After 1 uL of LiveBLAzerTM B/G FRET substrate was added using a Flying Reagent Dispenser, the plates were incubated at room temperature for 2 hours, and fluorescence intensity was measured by an Envision plate reader.
For cell viability readout that measures cytotoxicity, 4 ul/well of CellTiter-Glo reagent was added into the assay plates using a Flying Reagent Dispenser. After 30 min incubation at room temperature, the luminescence intensity in the plates was measured using a ViewLux plate reader.
For orientation: Quantitative high-throughput screening tests each substance at several concentrations.
Consider `CCOC(=O)[C@@H](C)Oc1ccc(Oc2nc3ccc(Cl)cc3o2)cc1`, for which the “activity change, negative = cytotoxicity” value is -10.4% (inactive). `CC[C@@H]([C@H](C)O)n1ncn(-c2ccc(N3CCN(c4ccc(OC[C@@H]5CO[C@@](Cn6cncn6)(c6ccc(F)cc6F)C5)cc4)CC3)cc2)c1=O`: the Potency is 29.8 µM (active). In the case of `Cc1cc(O)c2c(O)c3c(O)cccc3cc2c1`, the “activity change, negative = cytotoxicity” value is -14.6% (inactive). Regarding `CC(C)(O)c1ccccc1CC[C@@H](SCC1(CC(=O)O)CC1)c1cccc(/C=C/c2ccc3ccc(Cl)cc3n2)c1`, the Potency was 13.3 µM (active). As for `O=C1NCCN1`, the “activity change, negative = cytotoxicity” value was 16.8% (inactive).

With `CC1(C)C2=CCCC(C)(C)[C@]23CC[C@H]1C3`, the “activity change, negative = cytotoxicity” value is 7.41% (inactive). Take `O=C(/C=C/c1ccccc1)OCCCc1ccccc1`: the “activity change, negative = cytotoxicity” value was 12.2% (inactive). Consider `CCCCCCCCCCCC[N+](C)(C)CCCS(=O)(=O)[O-]`, for which the “activity change, negative = cytotoxicity” value was -9.27% [at 95.3 µM] (inactive). On the same count and under the same terms, for `Cc1nc2ccccc2s1` the value was -10.2% [at 95.3 µM] (inactive); for `CO[Si](C)(OC)OC`, -7.12% (inactive); for `Oc1ccc(Nc2ccccc2)cc1`, 15.6% (inactive). For the compound `CCCCCCOC(=O)C(C)C`, the “activity change, negative = cytotoxicity” value is 13.3% (inactive).

As for `CCC(=O)Oc1ccc(/C(CC)=C(\CC)c2ccc(OC(=O)CC)cc2)cc1`, the “activity change, negative = cytotoxicity” value is -20.3% (inactive). For the compound `O=C(CCCCCCC(=O)Nc1ccccc1)NO`, the “activity change, negative = cytotoxicity” value was -13.5% (inactive). As for `C[Si]1(C)O[Si](C)(C)O[Si](C)(C)O1`, the “activity change, negative = cytotoxicity” value was 12.2% (inactive).

On to `CCOC(=N)CC(=O)OCC`, for which the “activity change, negative = cytotoxicity” value was 12.2% (inactive). Turning to `CN1CCN(c2c(F)cc3c(=O)c(C(=O)O)cn4c3c2OCN4C)CC1`, the “activity change, negative = cytotoxicity” value is 18.3% (inactive). In the case of `COc1ccc(CCC(=O)c2c(O)cc(O[C@@H]3O[C@H](CO)[C@@H](O)[C@H](O)[C@H]3O[C@@H]3O[C@@H](C)[C@H](O)[C@@H](O)[C@H]3O)cc2O)cc1O`, the “activity change, negative = cytotoxicity” value is 11.9% (inactive).

As for `CC1=CC(O)CC(C)(C)C1` (stereo not given), the “activity change, negative = cytotoxicity” value is 25.8% (inactive). Regarding `CCCCC/C(=C\c1ccccc1)CO`, the “activity change, negative = cytotoxicity” value is -3.9% [at 95.3 µM] (inactive). `CC(C)c1nnc2ccc(-c3ocnc3-c3cc(F)ccc3F)cn12`: the “activity change, negative = cytotoxicity” value is -5.29% (inactive).

As to `C=CC(C)(O)CCCC(C)CCCC(C)CCCC(C)C` (stereo not given), the “activity change, negative = cytotoxicity” value is 11.6% (inactive). Regarding `C=C(C)C(=O)OCCOC(=O)CC(C)=O`, the “activity change, negative = cytotoxicity” value was 17% (inactive). Still for that read-out and setting: for `Oc1cc(O)c(Cl)cc1Cl` the value was 14.5% [at 95.3 µM] (inactive); for `OC/C(Br)=C(\Br)CO`, 6.82% (inactive). For `Cc1cc(O)c(C(C)C)cc1Cl`, the Potency entry is “inactive and 54.5 µM (active)”. `[O]=[Bi]`: the activity change, negative = cytotoxicity is 9.6% [at 8.08 µM] (inactive). The same measure, in the same setting: for `C1COCO1` the value was 14.6% (inactive).

`Cc1occc1C(=O)Nc1ccc(C(=O)N2CCC(F)(F)/C(=C\C(=O)N3CCC(N4CCCCC4)CC3)c3ccccc32)cc1`: the “activity change, negative = cytotoxicity” value was -8.72% [at 39.1 µM] (inactive).

With `c1ccc(COCc2ccccc2)cc1`, the “activity change, negative = cytotoxicity” value is -9.31% [at 95.3 µM] (inactive). On to `CC(N)CN` (stereo not given), for which the “activity change, negative = cytotoxicity” value was 14.7% [at 95.3 µM] (inactive). Take `CC(C)(C)C(=O)C(Oc1ccc(Cl)cc1)n1ccnc1` (stereo not given): the “activity change, negative = cytotoxicity” value was -13.4% (inactive). As to `NCC1CCCC(CN)C1` (stereo not given), the “activity change, negative = cytotoxicity” value was 9.18% (inactive). Same read-out and setting: for `NC(=O)N(O)[C@@H]1C=C[C@H](Oc2cccc(Oc3ccc(F)cc3)c2)C1` the value was -10.3% (inactive); for `COCC(O)CO` (stereo not given), 11.9% [at 95.3 µM] (inactive); for `Cc1nc2ccccn2c(=O)c1CCN1CCC(C(=O)c2ccc(F)cc2)CC1`, -18.7% (inactive).

Take `O=C(CCC1CCN(Cc2ccccc2)CC1)c1ccc2c(c1)NCCCC2`: the “activity change, negative = cytotoxicity” value was -16.7% (inactive). Consider `CC1CC(O)CC(C)(C)C1` (stereo not given), for which the Potency entry was “inactive”. On to `O=C(O)c1cccnc1C(=O)O`, for which the “activity change, negative = cytotoxicity” value is 20% (inactive). As for `CCCOc1ccc(S(=O)(=O)N2CCN(CC)CC2)cc1-c1nc2c(CC)n(Cc3ccccn3)nc2c(=O)[nH]1`, the “activity change, negative = cytotoxicity” value is 10.8% (inactive).

The values are drawn from PubChem BioAssay (Tox21).
